Composite z-score and z-score data for 21 compounds are collected here from PubChem BioAssay.

In experiment [1] the test system is XIP peptide (Xip251-270) binding. The experiment in a line: small-molecule binders of XIP peptide, primary screen, biochemical, small-molecule microarray, fluorescence 635/667 nm, 0.1 µg/mL protein (AID 1182). As to conditions: fluorescent protein binding, 635 nm, higher = more signal, called active from +8 up or from −8 down.
A further experiment deals with XIP peptide (Xip251-270). In words: small-molecule binders of XIP peptide, primary screen, biochemical, small-molecule microarray, fluorescence 635/667 nm, 0.5 µg/mL protein (AID 1183). Particulars: small-molecule microarray binding, fluorescence 635 nm; higher = more signal.
Experiment [2] can be described thus: Plasmodium falciparum growth inhibition, primary screen, strain 3D7, DAPI fluorescence, 100 nL (AID 1184).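 Note: parasites grown inside human red blood cells in medium with human serum.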 Particulars: P. falciparum 3D7 growth, 3 d, higher = more signal.
Experiment [3] deals with Homeobox protein Hox-A13 (Mus musculus) (UniProt Q62424). The experiment in a line: inhibitors of HoxA13-DNA binding, primary screen, biochemical, fluorescence polarization, labeled oligonucleotide (AID 1185). Particulars: 15 min, higher = more signal, called active from +8 up or from −8 down.
Chain of Homeobox protein Hox-A13 (Mus musculus) (Q62424 whole entry, looked up): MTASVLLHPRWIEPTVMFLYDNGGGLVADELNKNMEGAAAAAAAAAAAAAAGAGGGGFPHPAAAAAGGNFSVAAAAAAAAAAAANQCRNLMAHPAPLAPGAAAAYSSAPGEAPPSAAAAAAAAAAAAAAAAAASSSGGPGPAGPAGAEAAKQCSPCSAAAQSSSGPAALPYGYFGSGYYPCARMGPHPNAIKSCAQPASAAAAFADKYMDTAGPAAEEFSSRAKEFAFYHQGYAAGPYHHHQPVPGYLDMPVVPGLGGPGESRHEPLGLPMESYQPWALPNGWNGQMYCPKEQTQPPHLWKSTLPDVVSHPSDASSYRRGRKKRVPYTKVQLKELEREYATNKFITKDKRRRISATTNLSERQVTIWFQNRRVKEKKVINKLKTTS
Experiment [4] is described as follows: inhibitors of hydroxyurea-induced Chk1 phosphorylation, primary screen, imaging, HeLa, phospho-Chk1 antibody, percent positive cells (AID 1186). As to conditions: hydroxyurea-induced phospho-Chk1 immunofluorescence imaging, higher = more signal.
Experiment [5] is described as follows: inhibitors of hydroxyurea-induced Chk1 phosphorylation, primary screen, imaging, HeLa, phospho-Chk1 nuclear intensity (AID 1187). As to conditions: hydroxyurea-induced phospho-Chk1 immunofluorescence imaging, higher = more signal.

Active and inactive are the calls of the source. Unless noted, the rule behind the calls is not given here.

With `Cc1ccc(S[C@]2(C(=O)NCC(F)(F)F)CC(=O)N(C3CCCCC3)[C@@H]2c2ccc(CO)cc2I)cc1`, the composite z-score was -0.0988 (inactive) in experiment [1] and 0.735 in the experiment with XIP peptide (Xip251-270). The z-score in experiment [2] is -0.142; in experiment [3] it was -3.45 (inactive); in experiment [4], 0.148 (inactive); in experiment [5] it was 0.594 (inactive).

Take `O=C1O[C@H](c2ccccc2)[C@H](c2ccccc2)N2[C@H]1[C@@H](C(=O)Nc1nc3ccccc3s1)[C@]1(C(=O)Nc3ccc(C#CCCO)cc31)[C@H]2c1ccc(O)cc1`: the composite z-score was 0.25 (inactive) in experiment [1] and 0.625 with XIP peptide (Xip251-270). In addition, the z-score in experiment [2] is 0.902; in experiment [3], -1.02 (inactive); in experiment [4], -0.334 (inactive); in experiment [5], -0.376 (inactive).

`C=CCOC(=O)[C@H]1[C@@H]2C(=O)O[C@@H](c3ccccc3)[C@@H](c3ccccc3)N2[C@@H](c2ccc(OCCOC(=O)[C@H]3C[C@H]4C(=O)N[C@@H](CC(C)C)C(=O)N4[C@H]3c3cccc(OCCO)c3)cc2)[C@]12C(=O)Nc1ccc(I)cc12`: the composite z-score in experiment [1] was 0.124 (inactive); in the experiment on XIP peptide (Xip251-270), 0.694. Also, the z-score in experiment [2] is -1.79; in experiment [3] it was 0.344 (inactive); in experiment [4] it was -0.592 (inactive); in experiment [5], -1.19 (inactive).

Turning to `COCCOC(=O)N1C(=O)[C@@]2(c3cc(C#CCCO)ccc31)[C@H](c1ccccc1OCCO)N1[C@H](c3ccccc3)[C@H](c3ccccc3)OC(=O)[C@H]1[C@@H]2C(=O)Nc1nc2ccccc2s1`, the composite z-score in experiment [1] was 1.45 (inactive); with XIP peptide (Xip251-270) it was 0.823. For the same compound, the z-score in experiment [2] is -1.45; in experiment [3], 1.85 (inactive); in experiment [4], 0.0686 (inactive); in experiment [5] it was 0.0927 (inactive).

Consider `C=C[C@@H](OC)[C@H](OC(=O)Nc1ccc(SC)cc1)c1ccc(O)c(F)c1`, for which the results for the composite z-score (in experiment [1]; with XIP peptide (Xip251-270)) were 0.313 (inactive) and 0.0562, respectively. Also, the z-score was -0.386 in experiment [2], -4.2 (inactive) in experiment [3], -0.337 (inactive) in experiment [4] and -0.23 (inactive) in experiment [5].

With `C=C(C)C1CCC(C(O)C2C=CC3C(=O)N(C)C(=O)C3N2N2CCCCC2)CC1` (stereo unspecified), the composite z-score in experiment [1] is 0.763 (inactive); in the experiment on XIP peptide (Xip251-270), 0.622. Besides, the z-score was -0.122 in experiment [2], -5.66 (inactive) in experiment [3], 0.692 (inactive) in experiment [4] and 0.133 (inactive) in experiment [5].

`C=C(COC)C(=O)CC[C@@H](OC(=O)c1cccnc1)c1ccc(OCCO)cc1`: the composite z-score in experiment [1] was -0.344 (inactive); in the experiment on XIP peptide (Xip251-270), 0.481. Also, the z-score was 0.415 in experiment [2], -4.4 (inactive) in experiment [3], -0.0647 (inactive) in experiment [4] and -0.573 (inactive) in experiment [5].

Turning to `COC(=O)[C@H](Cc1ccccc1)N1CC(/C=C/C2CC2)=C[C@H]1[C@H](O)Cc1ccccc1`, the composite z-score in experiment [1] is 0.444 (inactive); with XIP peptide (Xip251-270) it was 0.337. The z-score in experiment [2] was -1.65; in experiment [3] it was -5.54 (inactive); in experiment [4], -0.45 (inactive); in experiment [5] it was -0.749 (inactive).

Consider `CCOC(=O)C1=CC[C@@H](c2ccccc2C(F)(F)F)N(S(=O)(=O)c2ccc(C)cc2)[C@H]1c1ccc(C#N)cc1`, for which the results for the composite z-score (in experiment [1]; in the experiment with XIP peptide (Xip251-270)) were 0.205 (inactive) and 0.534, respectively. Moreover, the z-score was -2.2 in experiment [2], -0.224 (inactive) in experiment [3], 0.479 (inactive) in experiment [4] and -0.581 (inactive) in experiment [5].

Consider `C=C[C@@H](COC(C)=O)N(C(=O)OC(C)(C)C)S(=O)(=O)c1ccc(Br)cc1`, for which the composite z-score was 0.805 (inactive) in experiment [1] and 0.546 in the experiment on XIP peptide (Xip251-270). The z-score is 0.573 in experiment [2], -2.35 (inactive) in experiment [3], -0.506 (inactive) in experiment [4] and -0.474 (inactive) in experiment [5].

Turning to `C=CCC(OC(C)=O)[C@@H]1[C@@H](N(Cc2ccc(-c3cccc(C(F)(F)F)c3)o2)C(=O)c2ccc(C)cc2)c2cc(OCCCO)ccc2N1C(=O)c1ccc2ccccc2c1` (stereo partly specified), the composite z-score in experiment [1] is 0.579 (inactive); in the experiment with XIP peptide (Xip251-270), 0.0901. The z-score is -2.6 in experiment [2], -0.683 (inactive) in experiment [3], -0.793 (inactive) in experiment [4] and -0.595 (inactive) in experiment [5].

For the compound `CC(C)(C)OC(=O)CC[C@]1(C(=O)NCC(O)CO)N=C(c2ccc(OCCCO)cc2)O[C@H]1c1ccccc1` (stereo partly specified), the composite z-score in experiment [1] was 0.0294 (inactive); with XIP peptide (Xip251-270), 0.628. The z-score in experiment [2] was -1.74; in experiment [3] it was -4.14 (inactive); in experiment [4] it was -0.703 (inactive); in experiment [5] it was -0.886 (inactive).

As to `CO[C@H]1O[C@H](CO)[C@@H](OC(=O)Nc2ccccc2-c2ccccc2)[C@H](OC(=O)Nc2ccc3c(c2)OCO3)[C@H]1OC(=O)Nc1ccc2c(c1)OCO2`, the composite z-score is 0.886 (inactive) in experiment [1] and 0.892 in the experiment on XIP peptide (Xip251-270). The z-score in experiment [2] was -1.6; in experiment [3], -9.89 (active); in experiment [4] it was -0.356 (inactive); in experiment [5], -0.272 (inactive).

For the compound `O=C(NCC(F)(F)F)[C@@H]1c2ccccc2C(=O)N(Cc2ccc(OC(F)(F)F)cc2)[C@H]1c1ccc(CO)cc1`, the values for the composite z-score (in experiment [1]; in the experiment with XIP peptide (Xip251-270)) were 0.21 (inactive) and 0.235, respectively. Further, the z-score was -0.828 in experiment [2], -3.13 (inactive) in experiment [3], -0.263 (inactive) in experiment [4] and -0.383 (inactive) in experiment [5].

As to `CC(C)C(CO)N1C(=O)[C@@H]2C3C(=O)OCCC/C=C\[C@H]3OC23C=CCN(C(C)(C)C)C(=O)[C@@H]13` (stereo partly specified), the composite z-score was -0.68 (inactive) in experiment [1] and -0.201 in the experiment with XIP peptide (Xip251-270). Moreover, the z-score is 1.16 in experiment [2], -5.07 (inactive) in experiment [3], 0.0464 (inactive) in experiment [4] and -0.0642 (inactive) in experiment [5].

For the compound `CC(C)[Si](C#CCCCC#N)(O[C@H](c1ccccc1)c1cn([C@H](CO)Cc2ccccc2)nn1)C(C)C`, the composite z-score is 0.0339 (inactive) in experiment [1] and 0.283 in the experiment on XIP peptide (Xip251-270). Further, the z-score in experiment [2] was 0.0921; in experiment [3], -0.999 (inactive); in experiment [4], -0.43 (inactive); in experiment [5], -1.05 (inactive).

In the case of `CCCNC(=O)[C@@H]1c2ccccc2C(=O)N(C(C)C)[C@H]1c1ccc(CO)cc1`, the composite z-score is 0.251 (inactive) in experiment [1] and 0.658 in the experiment on XIP peptide (Xip251-270). The z-score in experiment [2] was -0.473; in experiment [3] it was -1.88 (inactive); in experiment [4], -0.247 (inactive); in experiment [5] it was -0.333 (inactive).

With `CCCNC(=O)[C@@]1(c2ccc([N+](=O)[O-])cc2)CC(=O)N(C2CCCCC2)[C@@H]1c1ccc(CO)cc1`, the composite z-score in experiment [1] is 2.45 (inactive); in the experiment with XIP peptide (Xip251-270), 0.73. Also, the z-score was -0.47 in experiment [2], -3.27 (inactive) in experiment [3], 0.0926 (inactive) in experiment [4] and 0.213 (inactive) in experiment [5].

Regarding `O=C1O[C@@H](c2ccccc2)[C@@H](c2ccccc2)N2[C@@H](c3ccc(O)cc3)[C@]3(C(=O)Nc4ccc(C#CC5=CCCCC5)cc43)[C@@H](C(=O)NC[C@H](O)c3ccccc3)[C@H]12`, the composite z-score in experiment [1] is 0.662 (inactive); in the experiment on XIP peptide (Xip251-270), 0.772. The z-score was -0.369 in experiment [2], 0.986 (inactive) in experiment [3], -0.384 (inactive) in experiment [4] and -0.016 (inactive) in experiment [5].

Consider `OCCCC1=CC(c2ccc(CN3CCCC3)cc2)N(Cc2sc3ccccc3c2Cl)CC1` (stereo unspecified), for which the composite z-score in experiment [1] is 0.705 (inactive); in the experiment with XIP peptide (Xip251-270), 0.797. For the same compound, the z-score in experiment [2] was -3.1; in experiment [3] it was -1.38 (inactive); in experiment [4], -0.186 (inactive); in experiment [5], -0.276 (inactive).

On to `COC(=O)[C@@]1(Cc2ccc(OC)cc2)[C@H]2c3cc(C(=O)N(C)C)n(Cc4ccc(Cl)c(C(F)(F)F)c4)c3C[C@H]2CN1C(=O)c1ccccc1`, for which the composite z-score in experiment [1] was -0.0177 (inactive); with XIP peptide (Xip251-270) it was 0.267. Moreover, the z-score was -1.48 in experiment [2], -3.47 (inactive) in experiment [3], 0.472 (inactive) in experiment [4] and 0.127 (inactive) in experiment [5].
